# Measured values taken from PubChem BioAssay (EPA / NIEHS).
# The source made the active and inactive calls. The calls were made as follows: active = hit-call score of the fitted dose curve at least 0.9, where 1 is the maximum; inactive = score below 0.9.
# Experiments:
# [1] = read-out: Interleukin-1 alpha (IL1a), IL1A (gene 3552); assay: BSK_KF3CT_IL1a: BioMAP Diversity Plus: KF3CT Assay for Interleukin-1 alpha (IL1a) Biomarker Activity (AID 2283070); details: primary human keratinocytes with fibroblasts; actives raise or lower the signal
# In short: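 Readout is IL-1a level by ELISA, compared bidirectionally with DMSO as baseline. Cells: human keratinocytes co-cultured with foreskin fibroblasts, harvested 24 h post-dose.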
# [2] = read-out: TIMP metallopeptidase inhibitor 2 (TIMP2), TIMP2 (gene 7077); assay: BSK_KF3CT_TIMP2: BioMAP Diversity Plus: KF3CT Assay for TIMP metallopeptidase inhibitor 2 (TIMP2) Biomarker Activity (AID 2283071); details: primary human keratinocytes with fibroblasts; actives raise or lower the signal
# In short: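 TIMP-2 measured by ELISA at 24 h in human keratinocyte/fibroblast primary co-cultures exposed to chemicals. Both increases and decreases were fitted against DMSO. Parallel cultures were stained with SRB for total protein as an overt-cytotoxicity check.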
# [3] = read-out: Transforming growth factor beta 1 (TGFb1), TGFB1 (gene 7040); assay: BSK_KF3CT_TGFb1: BioMAP Diversity Plus: KF3CT Assay for Transforming growth factor beta 1 (TGFb1) Biomarker Activity (AID 2283072); details: primary human keratinocytes with fibroblasts; actives raise or lower the signal
# In short: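 ELISA quantifies TGF-b1 at 24 h post-dose in a primary human skin co-culture of keratinocytes and fibroblasts, with gain or loss judged against DMSO. Parallel SRB total-protein staining flags overt cytotoxicity.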
# [4] = read-out: C-C motif chemokine 2 (Homo sapiens) (UniProt P13500); assay: BSK_KF3CT_MCP1: BioMAP Diversity Plus: KF3CT Assay for Monocyte Chemoattractant Protein 1 (MCP1/CCL2) Biomarker Activity (AID 2283073); details: primary human keratinocytes with fibroblasts; actives raise or lower the signal
# In short: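 Human keratinocyte–foreskin fibroblast co-culture; MCP-1 measured by ELISA 24 h after dosing. Bidirectional fit vs DMSO; cytotoxicity tracked by SRB total protein in parallel cultures.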
# [5] = read-out: Matrix Metallopeptidase 9 (MMP9), MMP9 (gene 4318); assay: BSK_KF3CT_MMP9: BioMAP Diversity Plus: KF3CT Assay for Matrix Metallopeptidase 9 (MMP9) Biomarker Activity (AID 2283074); details: primary human keratinocytes with fibroblasts; actives raise or lower the signal
# In short: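 Values come from bidirectional fitting relative to DMSO of MMP-9 levels, which were measured by ELISA. Measurements were taken 24 h after chemical dosing of a keratinocyte and foreskin fibroblast co-culture.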
# [6] = read-out: urokinase plasminogen activator (uPA), PLAU (gene 5328); assay: BSK_KF3CT_uPA: BioMAP Diversity Plus: KF3CT Assay for urokinase plasminogen activator (uPA) Biomarker Activity (AID 2283075); details: primary human keratinocytes with fibroblasts; actives raise or lower the signal
# In short: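 Values derive from bidirectional fitting against DMSO controls. Keratinocyte/foreskin fibroblast co-cultures received chemical; 24 h later uPA was detected by ELISA, with SRB total-protein staining in parallel wells for overt cytotoxicity.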
# [7] = read-out: CD40, CD40 (gene 958); assay: BSK_LPS_CD40: BioMAP Diversity Plus: LPS Assay for CD40 Biomarker Activity (AID 2283076); details: primary human HUVEC with PBMC; actives raise or lower the signal
# In short: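 HUVEC plus PBMC co-culture stimulated with LPS; CD40 quantified by ELISA 24 h after compound dosing. Fitting was bidirectional relative to DMSO. SRB staining of parallel cultures flagged overt cytotoxicity.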
# [8] = read-out: E-selectin (Homo sapiens) (UniProt P16581); assay: BSK_LPS_Eselectin: BioMAP Diversity Plus: LPS Assay for Eselectin Biomarker Activity (AID 2283077); details: primary human HUVEC with PBMC; actives raise or lower the signal
# In short: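 Human umbilical vein endothelial cells co-cultured with PBMC under LPS stimulation; cell-surface E-selectin measured by ELISA 24 h after dosing. Change in either direction versus DMSO, with SRB total-protein staining in parallel cultures for cytotoxicity.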
# [9] = read-out: Interleukin-8 (IL8), CXCL8 (gene 3576); assay: BSK_LPS_IL8: BioMAP Diversity Plus: LPS Assay for Interleukin-8 (IL8) Biomarker Activity (AID 2283078); details: primary human HUVEC with PBMC; actives raise or lower the signal
# In short: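 Human umbilical vein endothelial cells co-cultured with PBMC, LPS-stimulated, exposed to compound for 24 h. IL-8 quantified by ELISA; fitted in both directions against DMSO, with SRB total-protein staining of parallel cultures for cytotoxicity.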
# [10] = BSK_LPS_SRB: Viability Assessment in the BioMAP Diversity Plus: LPS Assay (AID 2283079); details: primary human HUVEC with PBMC;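 also: total protein by sulforhodamine B absorbance as a cytotoxicity measure; measured one day after compound addition; fitted in both directions against DMSO so loss or gain of signal counts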
# In short: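 Co-culture of human umbilical vein endothelial cells and PBMC, read 24 h after dosing. Total protein by 0.1% SRB staining after 10% TCA fixation, absorbance at 560 nm; bidirectional fit against DMSO.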
# [11] = read-out: Interleukin-1 alpha (IL1a), IL1A (gene 3552); assay: BSK_LPS_IL1a: BioMAP Diversity Plus: LPS Assay for Interleukin-1 alpha (IL1a) Biomarker Activity (AID 2283080); details: primary human HUVEC with PBMC; actives raise or lower the signal
# In short: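 Human umbilical vein endothelial cells co-cultured with PBMC and stimulated with LPS; IL-1a measured by ELISA 24 h after dosing. Bidirectional fitting against DMSO; cytotoxicity checked by SRB staining in parallel cultures.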
# [12] = read-out: Monocyte Chemoattractant Protein-1 (MCP1), CCL2 (gene 6347); assay: BSK_LPS_MCP1: BioMAP Diversity Plus: LPS Assay for Monocyte Chemoattractant Protein-1 (MCP1) Biomarker Activity (AID 2283081); details: primary human HUVEC with PBMC; actives raise or lower the signal
# In short: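 Human umbilical vein endothelial cells co-cultured with PBMC, LPS-stimulated; secreted MCP-1 measured by ELISA 24 h after compound addition. Bidirectional curve fitting against DMSO baseline; SRB total-protein staining in parallel cultures for cytotoxicity.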
# [13] = BSK_LPS_PGE2: BioMAP Diversity Plus: LPS Assay for Prostaglandin E2 (PGE2) Biomarker Activity (AID 2283082); details: primary human HUVEC with PBMC; actives raise or lower the signal;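 as to AC50: secreted prostaglandin E2 measured by ELISA in LPS-stimulated co-culture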
# In short: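 PGE2 release measured by ELISA in an LPS-activated co-culture of human umbilical vein endothelial cells and peripheral blood mononuclear cells, read at 24 h post-dosing. DMSO served as baseline for bidirectional curve fitting.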
# [14] = read-out: Macrophage colony-stimulating factor (MCSF), CSF1 (gene 1435); assay: BSK_LPS_MCSF: BioMAP Diversity Plus: LPS Assay for Macrophage colony-stimulating factor (MCSF) Biomarker Activity (AID 2283083); details: primary human HUVEC with PBMC; actives raise or lower the signal
# In short: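 HUVEC–PBMC co-culture, M-CSF measured by ELISA 24 h after chemical dosing. Fitted in both directions relative to DMSO as negative control; overt cytotoxicity assessed by SRB total-protein staining in parallel cultures.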
# [15] = read-out: Tumor necrosis factor (Homo sapiens) (UniProt P01375); assay: BSK_LPS_TNFa: BioMAP Diversity Plus: LPS Assay for Tumour Necrosis Factor alpha (TNFa) Biomarker Activity (AID 2283085); details: primary human HUVEC with PBMC; actives raise or lower the signal;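 as to AC50: TNFa protein level quantified by ELISA in the co-culture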
# In short: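 TNFa was quantified by ELISA in LPS-activated co-cultures of human endothelial cells and PBMC, 24 h post-dosing. Both increases and decreases versus DMSO were fitted.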
# [16] = read-out: Vascular cell adhesion molecule 1 (VCAM1), VCAM1 (gene 7412); assay: BSK_LPS_VCAM1: BioMAP Diversity Plus: LPS Assay for Vascular cell adhesion molecule 1 (VCAM1) Biomarker Activity (AID 2283086); details: primary human HUVEC with PBMC; actives raise or lower the signal
# In short: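 VCAM-1 quantified by ELISA in an LPS-activated co-culture of human endothelial cells and peripheral blood mononuclear cells, read 24 h post-treatment. Fitted in both directions versus DMSO; parallel SRB staining flags overt cytotoxicity.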
# [17] = read-out: CD38, CD38 (gene 952); assay: BSK_SAg_CD38: BioMAP Diversity Plus: SAg Assay for CD38 Biomarker Activity (AID 2283087); details: primary human HUVEC with PBMC; actives raise or lower the signal
# In short: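 CD38 quantified by ELISA (fluorescence) in a superantigen-activated endothelial cell–PBMC co-culture at 24 h post-dose. Activity fitted in both directions relative to DMSO; parallel SRB and Alamar Blue cytotoxicity read-outs.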
# [18] = read-out: CD40, CD40 (gene 958); assay: BSK_SAg_CD40: BioMAP Diversity Plus: SAg Assay for CD40 Biomarker Activity (AID 2283088); details: primary human HUVEC with PBMC; actives raise or lower the signal
# In short: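 HUVEC plus PBMC co-culture, superantigen-activated, with CD40 read by ELISA 24 h after dosing. Curves fitted in both directions against DMSO. Overt cytotoxicity checked by parallel SRB total-protein staining.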
# [19] = read-out: CD69, CD69 (gene 969); assay: BSK_SAg_CD69: BioMAP Diversity Plus: SAg Assay for CD69 Biomarker Activity (AID 2283089); details: primary human HUVEC with PBMC; actives raise or lower the signal;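 as to AC50: cell surface CD69 protein quantified by ELISA with fluorescence detection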
# In short: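 Values derive from bidirectional fitting relative to DMSO vehicle. Cells: umbilical vein endothelium plus peripheral blood mononuclear cells, treated 24 h before fluorescent ELISA for CD69.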
# Chain of Tumor necrosis factor (Homo sapiens) (P01375 whole entry, looked up): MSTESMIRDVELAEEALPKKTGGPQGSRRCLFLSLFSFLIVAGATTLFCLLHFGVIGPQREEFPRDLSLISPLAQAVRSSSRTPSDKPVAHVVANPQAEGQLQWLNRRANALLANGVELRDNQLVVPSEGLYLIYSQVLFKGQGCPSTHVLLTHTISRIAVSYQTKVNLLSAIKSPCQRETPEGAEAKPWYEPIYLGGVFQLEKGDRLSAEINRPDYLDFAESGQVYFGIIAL
# Chain of E-selectin (Homo sapiens) (P16581 whole entry, looked up): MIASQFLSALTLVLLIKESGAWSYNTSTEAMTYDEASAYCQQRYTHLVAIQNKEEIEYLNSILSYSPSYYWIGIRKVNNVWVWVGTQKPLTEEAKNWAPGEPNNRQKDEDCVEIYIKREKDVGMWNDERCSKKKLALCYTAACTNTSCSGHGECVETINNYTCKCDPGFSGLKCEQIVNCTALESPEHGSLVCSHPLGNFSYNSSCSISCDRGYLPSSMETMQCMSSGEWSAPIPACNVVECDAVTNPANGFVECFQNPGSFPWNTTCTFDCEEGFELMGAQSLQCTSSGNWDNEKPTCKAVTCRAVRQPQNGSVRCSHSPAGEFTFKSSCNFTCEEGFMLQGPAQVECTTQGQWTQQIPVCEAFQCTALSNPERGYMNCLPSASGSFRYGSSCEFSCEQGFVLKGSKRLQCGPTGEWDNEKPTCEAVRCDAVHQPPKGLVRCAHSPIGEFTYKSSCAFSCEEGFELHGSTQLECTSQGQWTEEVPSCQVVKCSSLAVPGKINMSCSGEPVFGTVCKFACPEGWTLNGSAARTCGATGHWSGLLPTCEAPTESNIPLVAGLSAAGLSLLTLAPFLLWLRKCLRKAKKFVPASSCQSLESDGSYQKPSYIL
smiles,measurement,setting,value
CCNc1nc(Cl)nc(NC(C)(C)C#N)n1,outcome,[1],inactive
same,outcome,[2],inactive
same,outcome,[3],inactive
same,outcome,[4],inactive
same,outcome,[5],inactive
same,outcome,[6],inactive
same,outcome,[7],inactive
same,outcome,[8],inactive
same,outcome,[9],inactive
same,outcome,[10],inactive
same,outcome,[11],inactive
same,outcome,[12],inactive
same,outcome,[13],inactive
same,outcome,[14],inactive
same,AC50,[15],3.97 µM (active)
same,outcome,[16],inactive
same,outcome,[17],inactive
same,outcome,[18],inactive
same,outcome,[19],inactive
CCOP(=S)(OCC)Oc1ccc([N+](=O)[O-])cc1,outcome,[1],inactive
same,outcome,[2],inactive
same,outcome,[3],inactive
same,outcome,[4],inactive
same,outcome,[5],inactive
same,outcome,[6],inactive
same,AC50,[7],16.7 µM (active)
same,outcome,[8],inactive
same,outcome,[9],inactive
same,outcome,[10],inactive
same,outcome,[11],inactive
same,AC50,[13],20 µM (active)
same,AC50,[14],20 µM (active)
same,outcome,[15],inactive
same,AC50,[16],20 µM (active)
same,AC50,[17],20 µM (active)
same,outcome,[18],inactive
same,AC50,[19],32.4 µM (active)
